The target of assay [1] is Cellular tumor antigen p53 (Homo sapiens) (UniProt P04637). As to the kind of experiment: Primary qHTS for small molecule compounds that upregulate eGFP-tagged delta133p53alpha (in N-terminal) cells. (AID 2060322). Also: nearly all actives have a fitted effect of over 75% in size. Also: potency is read from the fitted curve at half-maximal effect.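 As to activation: 0% = DMSO vehicle and 100% = reference activator.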 As to conditions: NCI-H358 eGFP-delta133p53alpha fluorescence, 24 h; activation: active compounds read high. In outline: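 NCI-H358 cells pre-induced 24 h with 10 ng/ml doxycycline to express N-terminal eGFP-delta133p53alpha, then dosed 24 h at 37C without doxycycline; fixed, Hoechst-stained, GFP intensity by laser scanning cytometry, normalized to DMSO (0%) and 57.5 uM 5-azacytidine (100%).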
Chain of Cellular tumor antigen p53 (Homo sapiens) (P04637 whole entry, looked up): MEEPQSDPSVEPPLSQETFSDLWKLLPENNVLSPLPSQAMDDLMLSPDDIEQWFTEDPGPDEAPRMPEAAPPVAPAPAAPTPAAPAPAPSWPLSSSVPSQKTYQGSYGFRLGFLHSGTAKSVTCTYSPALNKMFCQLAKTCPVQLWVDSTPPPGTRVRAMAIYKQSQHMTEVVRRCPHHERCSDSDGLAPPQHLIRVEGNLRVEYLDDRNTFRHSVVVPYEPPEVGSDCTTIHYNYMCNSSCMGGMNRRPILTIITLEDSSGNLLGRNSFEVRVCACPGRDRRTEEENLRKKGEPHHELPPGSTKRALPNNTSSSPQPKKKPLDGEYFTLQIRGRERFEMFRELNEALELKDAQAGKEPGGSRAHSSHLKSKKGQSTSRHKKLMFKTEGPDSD

The target in assay [2] is Aldehyde dehydrogenase, mitochondrial (Homo sapiens) (UniProt P05091). As to the kind of experiment: qHTS for Inhibitors of the Aldehyde Dehydrogenase Family (ALDH2) Primary screen (AID 2061308).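 Also: plate controls were vehicle for no effect and reference inhibitor for full effect; nearly all actives have a fitted effect of over 55% in size.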 Particulars: ALDH2 enzyme inhibition qHTS, 1536-well; series mostly up to 56 µM.
The target in assay [3] is Retinaldehyde dehydrogenase 3 (Homo sapiens) (UniProt P47895). As to the kind of experiment: qHTS for Inhibitors of the Aldehyde Dehydrogenase Family (ALDH1A3) Primary screen (AID 2061315). Also: potency is read from the fitted curve at half-maximal effect. As to conditions: ALDH inhibition qHTS; series mostly up to 56 µM.

Records with an inconclusive call do not appear. Values without a mark were called inactive. Calls of active or inactive are those of the source. Calls follow the shape of the dose curve; as a rule, active = well fitted curve in the direction sought with a large enough effect; inconclusive = small, poorly fitted or top-dose-only effect, or another doubt; inactive = no such curve, though single readings can be large; an effect the other way counts as inactive or inconclusive.

The text below walks through data of PubChem BioAssay (NCATS).

On to `COc1ccc(S(=O)(=O)N2CCC[C@H]2C(=O)Nc2cc(C)cc(C)c2)cc1`, for which the activation in assay [1] is -17.2%. For the same compound, the Potency entry in assay [2] and in assay [3] was “inactive” in each case.
Take `COC(=O)C12CCC(C)C(C)C1C1=CCC3C4(C)CCC(OC(C)=O)C(C)(C)C4CCC3(C)C1(C)CC2` (centres undefined): in assay [1], the activation was -12.2%. The Potency result in assay [2] and in assay [3] was “inactive” in each case.
`CC1CCC2(C(=O)O)CCC3(C)C(=CCC4C5(C)C[C@@H](O)[C@@H](O)C(C)(CO)C5CCC43C)C2C1(C)O` (some centres undefined): the activation in assay [1] was 11.6%. The Potency entry in assay [2] and in assay [3] was “inactive” each time.
On to `COc1c2c(c(C)c3c1C(=O)OC3)O[C@@]1(C)C[C@@H](O)[C@]34O[C@](OC)(CC[C@]3(C)[C@H]1C2)OC4(C)C`, for which the activation in assay [1] is -1.53%. In addition, the Potency result in assay [2] and in assay [3] was “inactive” throughout.
As for `CC(=O)OCC(=O)[C@@]12O[C@@H]1C[C@H]1[C@@H]3CC=C4C[C@@H](O)CC[C@]4(C)[C@H]3CC[C@@]12C`, the activation in assay [1] is 29%. For the same compound, the Potency result in assay [2] and in assay [3] was “inactive” each time.
For `CC(C)(O)C1CCC2(C)CCCC(C)(O)C2C1` (centres undefined), the activation in assay [1] is 2.68%. The Potency entry in assay [2] and in assay [3] was “inactive” throughout.
In the case of `C/C=C1/[C@H](O[C@@H]2O[C@H](CO)[C@@H](O)[C@H](O)[C@H]2O)OC=C(C(=O)OC)[C@H]1CC(=O)OCCc1ccc(O)c(O)c1`, in assay [1], the activation is 5.34%. In addition, the Potency result in assay [2] and in assay [3] was “inactive” each time.
Take `CC1(C)OC(=O)C(OCC2CC2)=C1c1ccc(S(C)(=O)=O)cc1`: the activation in assay [1] is -2.33%. The Potency entry in assay [2] and in assay [3] was “inactive” in each case.
With `CCCOC(c1cc2nccc(C(=O)O)c2[nH]1)c1ccccc1Cl` (centres undefined), the activation in assay [1] was 0.333%. The Potency result in assay [2] and in assay [3] was “inactive” throughout.
`C=C(C(=O)O)C1CC2=C(C)CCCC2(C)C[C@@H]1O` (some centres undefined): the activation in assay [1] is -16.1%. Also, the Potency entry in assay [2] and in assay [3] was “inactive” each time.
Take `CC(=O)O[C@@H]1[C@@H](O)[C@H](O[C@@H]2[C@@H](O)[C@@H](O)[C@H](O[C@H]3[C@H](O[C@H]4[C@H](O[C@H]5CC[C@@]6(C)C(CC[C@]7(C)C6CC=C6[C@@H]8CC(C)(C)CC[C@]8(C(=O)O)CC[C@]67C)[C@]5(C)CO)O[C@H](CO)[C@@H](O)[C@@H]4O)OC[C@@H](O)[C@@H]3O)O[C@H]2C)OC[C@H]1O` (some centres undefined): the activation in assay [1] was -3.05%. Also, the Potency result in assay [2] and in assay [3] was “inactive” throughout.
As for `CN1c2c(nc(N)[nH]c2=O)NC[C@@H]1CNc1ccc(C(=O)N[C@@H](CCC(=O)O)C(=O)O)cc1`, in assay [1], the activation was -8.33%. The Potency result in assay [2] and in assay [3] was “inactive” each time.
Regarding `COc1cc2c(cc1O)CC[C@H]1[C@@H]2CC[C@]2(C)[C@H](O)CC[C@@H]12`, the Potency in assay [1] was 1.51 µM (active); in assay [3] it was 17.8 µM (active). Besides, the Potency result in assay [2] was “inactive”.
On to `O=C(Nc1cc(C(F)(F)F)ccc1N1CCCCC1)c1ccncc1`, for which, in assay [1], the activation was -17.9%. The Potency entry in assay [2] and in assay [3] was “inactive” throughout.
Take `COC12CC3C(C(C)C1=CC(=O)O2)C(O)C(OC(C)=O)C1C(C)(C)C(OC(C)=O)CCC31C` (centres undefined): the activation in assay [1] was -3.05%. For the same compound, the Potency result in assay [2] and in assay [3] was “inactive” each time.
In the case of `CC(C)=CCC/C(C)=C/Cc1ccc(O)c(C2OC(=O)c3cc(C(=O)O)cc(O)c32)c1O` (centres undefined), the activation in assay [1] is -1.53%. Further, the Potency result in assay [2] and in assay [3] was “inactive” in each case.
With `CCCn1cc2c(nc(NC(=O)Nc3ccc(OC)cc3)n3nc(-c4ccco4)nc23)n1`, the activation in assay [1] is 9.07%. Besides, the Potency entry in assay [2] and in assay [3] was “inactive” each time.
For the compound `C=C1[C@@H](C2=CC(=O)OC2)CC[C@@]2(O)[C@@H]1CC1[C@H]2CC[C@@H]2C[C@@H](O[C@H]3O[C@@H](C)[C@@H](O[C@@H]4O[C@H](CO[C@@H]5O[C@H](CO)[C@@H](O)[C@H](O)[C@H]5O)[C@@H](O)[C@H](O)[C@H]4O)[C@H](OC)[C@H]3O)CC[C@]12C` (some centres undefined), the activation in assay [1] is 7.14%. In addition, the Potency entry in assay [2] and in assay [3] was “inactive” throughout.
As for `O=C(O)c1cccc(-c2ccc(-c3cn(C(=O)N4CCCCC4Cc4ccccc4)nn3)cc2)c1` (centres undefined), the activation in assay [1] is -9.67%. The Potency entry in assay [2] and in assay [3] was “inactive” throughout.
In the case of `CC(=O)Nc1ccn(C2COC(COC(=O)c3ccccc3)O2)c(=O)n1` (centres undefined), the activation in assay [1] is 16.4%. Also, the Potency entry in assay [2] and in assay [3] was “inactive” each time.
In the case of `CN(C)C(=O)CNC(=O)Cc1ccccc1`, the activation in assay [1] is 5.02%. The Potency entry in assay [2] and in assay [3] was “inactive” throughout.
Regarding `OC[C@H]1O[C@@H](OC[C@H]2O[C@@H](OC/C=C/c3ccccc3)[C@H](O)[C@@H](O)[C@@H]2O)[C@@H](O)[C@@H]1O`, in assay [1], the activation is 20.5%. In addition, the Potency result in assay [2] and in assay [3] was “inactive” in each case.
For the compound `C[C@H]1O[C@@H](O[C@H]2CC[C@@]3(C)C(CC[C@]4(C)C3CC=C3C5CC(C)(C)CC[C@]5(C(=O)O)CC[C@]34C(=O)O)C2(C)C)[C@H](O)[C@@H](O)[C@@H]1O` (some centres undefined), the activation in assay [1] is -12.2%. Moreover, the Potency result in assay [2] and in assay [3] was “inactive” throughout.
